About 83,000 compounds went through this panel and 20% of them were active in at least one assay; those are over-represented in the sample as a whole.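 Growth was measured after 48 h exposure to one concentration of compound in 96-well plates. Values under 10 count as active.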 Unmarked numbers belong to inactive results. Calls of active or inactive are those of the source.

Among the test systems are SK-MEL-2 melanoma; EKVX NSCLC; SN12C renal; UO-31 renal; TK-10 renal; ACHN renal; CAKI-1 renal; A498 renal; CCRF-CEM leukemia; MOLT-4 leukemia.
Holding throughout (assay): NCI-60 one-dose screen, 48 h (100 = growth as untreated, 0 = no growth, -100 = all killed)
Holding throughout (conditions): 10 µM unless noted

As for `O=C(CCCCCCN1CC(=O)N2[C@H](c3ccc(Br)cc3)c3[nH]c4ccccc4c3C[C@@H]2C1=O)NO`, the growth in the assay with SK-MEL-2 melanoma was 60.3%; in the assay on EKVX NSCLC it was 56.7%; in the assay with SN12C renal, 56.6%; in the assay with UO-31 renal, 58.8%; with TK-10 renal, 40.6%; in the assay with ACHN renal, 72.3%. The growth in the assay with CAKI-1 renal was 51.5%; with A498 renal, 67.4%; with CCRF-CEM leukemia, 21%; in the assay on MOLT-4 leukemia it was 5.86% (active).
As to `COC(=O)CCC/C=C\C[C@H]1C=CC(=O)/C1=C/C[C@@H](O)C/C=C\CC(F)(F)F`, the growth in the assay with SK-MEL-2 melanoma is -3.66% (active); in the assay on EKVX NSCLC, 47.1%; with SN12C renal, -6.2% (active); with UO-31 renal, -68.9% (active); in the assay with TK-10 renal it was -2.5% (active); with ACHN renal, -47.7% (active). The growth in the assay on CAKI-1 renal is 1.42% (active); with A498 renal it was 109%; in the assay on CCRF-CEM leukemia, -9.32% (active); in the assay on MOLT-4 leukemia, 2.73% (active).
`COc1cc2c(c(OC)c1OC)C(=O)CC(c1cccc(NC(=O)c3ccc(C#N)cc3)c1)O2` (stereo not given): the growth is 69% in the assay on SK-MEL-2 melanoma; 83.8% in the assay with EKVX NSCLC; 83% with SN12C renal; 62.8% in the assay on UO-31 renal; 89.4% with TK-10 renal; 81.2% in the assay with ACHN renal. Also, the growth was 77.1% in the assay with CAKI-1 renal, 82.2% with A498 renal, 25.3% with CCRF-CEM leukemia and 27% in the assay with MOLT-4 leukemia.
Turning to `O=C(Nc1ccccc1[N+](=O)[O-])c1ccc(Cl)c(Cl)c1`, the growth was 95.6% in the assay on SK-MEL-2 melanoma; 85.3% in the assay on EKVX NSCLC; 94.7% with SN12C renal; 71.1% in the assay on UO-31 renal; 124% in the assay on TK-10 renal; 94.7% in the assay on ACHN renal. For the same compound, the growth in the assay on CAKI-1 renal is 92.8%; in the assay with A498 renal it was 58.7%; in the assay on CCRF-CEM leukemia it was 106%; with MOLT-4 leukemia, 96.7%.
For `O=C(O)COc1ccc(Cl)c(Cl)c1`, the growth was 118% in the assay with SK-MEL-2 melanoma; 104% in the assay on EKVX NSCLC; 114% in the assay with SN12C renal; 108% in the assay on UO-31 renal; 116% in the assay with TK-10 renal; 107% with ACHN renal. The growth is 107% in the assay with CAKI-1 renal, 110% in the assay on A498 renal, 100% in the assay with CCRF-CEM leukemia and 101% with MOLT-4 leukemia.
With `Cc1cccc2c1C[C@@]1(C2=O)C(c2ccc(C(C)(C)C)cc2)=NOS1=O` (stereo not given in full), the growth is 93.1% in the assay on SK-MEL-2 melanoma; 79.2% in the assay on EKVX NSCLC; 92.3% with SN12C renal; 77.1% in the assay on UO-31 renal; 158% in the assay with TK-10 renal; 108% in the assay on ACHN renal. The growth with CAKI-1 renal is 94.2%; in the assay with A498 renal, 77.1%; in the assay on CCRF-CEM leukemia, 83.6%; in the assay on MOLT-4 leukemia, 80.1%.
As for `N#Cc1cncc(-c2ccc3ncnc(Nc4cccc(Cl)c4)c3c2)c1`, the growth in the assay on SK-MEL-2 melanoma was 90.5%; in the assay with EKVX NSCLC, 40.7%; in the assay on SN12C renal, 82.9%; in the assay with UO-31 renal, 71%; in the assay on TK-10 renal, 43.9%; with ACHN renal it was 58.6%. Moreover, the growth is 66.1% in the assay on CAKI-1 renal, 33.4% with A498 renal, 101% in the assay with CCRF-CEM leukemia and 87.5% in the assay on MOLT-4 leukemia.
On to `N=C(N)c1ccc(-c2ccc(-c3ccccc3)s2)cc1`, for which the growth with SK-MEL-2 melanoma was 105%; with EKVX NSCLC, 84.6%; with SN12C renal, 70.3%; with UO-31 renal, 83.5%; in the assay with TK-10 renal it was 108%; in the assay on ACHN renal, 68.3%. The growth is 14.5% with CAKI-1 renal, 89.1% in the assay on A498 renal, 21% in the assay with CCRF-CEM leukemia and -3.58% (active) with MOLT-4 leukemia.
On to `Cc1ccc(-c2nc(-c3cn(C)c4ncccc34)cs2)cc1`, for which the growth in the assay on SK-MEL-2 melanoma was -14.6% [100 µM] (active); in the assay on EKVX NSCLC, -13.5% [100 µM] (active); with SN12C renal it was -13.1% [100 µM] (active); in the assay with UO-31 renal it was 14.8% [100 µM]; in the assay on TK-10 renal, -60% [100 µM] (active); in the assay on ACHN renal, 6.72% [100 µM] (active). In addition, the growth with CAKI-1 renal is -22.9% [100 µM] (active); with A498 renal it was -3.41% [100 µM] (active); in the assay with CCRF-CEM leukemia it was -4.89% [100 µM] (active); in the assay with MOLT-4 leukemia, 17.3% [100 µM].
On to `CN(CCCNC(=O)Cc1ccc2ccc3cccc4ccc1c2c34)CCCNc1cc(-c2ccc3ccccc3c2)nc2ccccc12`, for which the growth with SK-MEL-2 melanoma was -59.5% (active); with EKVX NSCLC it was -44.6% (active); in the assay on SN12C renal, -66.2% (active); in the assay with UO-31 renal it was -47.4% (active); in the assay on TK-10 renal, -58.2% (active); in the assay on ACHN renal it was -66.4% (active). In addition, the growth with CAKI-1 renal was -36.9% (active); in the assay on A498 renal, -62% (active); with CCRF-CEM leukemia, -74.5% (active); in the assay with MOLT-4 leukemia it was -82.9% (active).
For the compound `CCCCCCCCCCCCCCCCCCOc1ccccc1CC(=O)NCC[N+]1(C)CCCCC1`, the growth with SK-MEL-2 melanoma is 64.5%; in the assay on EKVX NSCLC, 89.1%; in the assay on SN12C renal it was 33%; with UO-31 renal, 76.2%; in the assay with TK-10 renal, 42.1%; with ACHN renal, 93.6%. The growth with CAKI-1 renal was 79.3%; in the assay on A498 renal, 66%; in the assay on CCRF-CEM leukemia it was 17.1%; in the assay with MOLT-4 leukemia it was 9.62% (active).
Turning to `Fc1ccc2[nH]cc(-c3nc(-c4c[nH]c5ccncc45)cs3)c2c1`, the growth was -49.9% (active) in the assay on SK-MEL-2 melanoma; -45.7% (active) in the assay with EKVX NSCLC; -49.8% (active) in the assay on SN12C renal; -69.9% (active) in the assay with UO-31 renal; -37.4% (active) in the assay on TK-10 renal; -78.2% (active) in the assay with ACHN renal. Also, the growth in the assay on CAKI-1 renal was -17.4% (active); in the assay on A498 renal, 62.1%; with CCRF-CEM leukemia, -19.2% (active); in the assay on MOLT-4 leukemia, -32.6% (active).
Take `O=C(/C=C/C12c3ccccc3C(c3ccccc31)C1C(=O)NC(=O)C12)c1ccc(Br)cc1` (stereo not given): the growth is 52.2% with SK-MEL-2 melanoma; 60.2% with EKVX NSCLC; 46.2% in the assay on SN12C renal; 41.4% in the assay with UO-31 renal; 61.2% with TK-10 renal; 66.2% in the assay with ACHN renal. For the same compound, the growth with CAKI-1 renal is 56.4%; in the assay on A498 renal, 60.2%; with CCRF-CEM leukemia it was -3.91% (active); in the assay on MOLT-4 leukemia it was 3.02% (active).

For the origin of these results see PubChem BioAssay (NCI).
